Results reported in PubChem BioAssay AID493011 (Sanford-Burnham Center for Chemical Genomics, 2011).
Among all 330,000 compounds or so, about 1,400 (0.42%) were called active. The entries come from a sample that favours actives as a whole. A number with no mark means an inactive call.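 Rule for the calls: active = at least 40% inhibition at 20 µM here, with at most 30% in a related deaminase screen; inactive = the rest.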

The compounds below were run against DNA dC->dU-editing enzyme APOBEC-3A (Homo sapiens) (UniProt P31941) (assay: APOBEC3A ssDNA deaminase inhibitors, primary screen, selectivity assay for APOBEC3G inhibitor project, biochemical, FAM/TAMRA oligo cleavage fluorescence (AID 493011;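 note: plate controls were A3A with DMSO for no effect and wells lacking A3A enzyme for full effect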)). Settings: recombinant A3A, FAM/TAMRA ssDNA deamination fluorescence; at 20 µM; active compounds read high.
Chain of DNA dC->dU-editing enzyme APOBEC-3A (Homo sapiens) (P31941 whole entry, looked up): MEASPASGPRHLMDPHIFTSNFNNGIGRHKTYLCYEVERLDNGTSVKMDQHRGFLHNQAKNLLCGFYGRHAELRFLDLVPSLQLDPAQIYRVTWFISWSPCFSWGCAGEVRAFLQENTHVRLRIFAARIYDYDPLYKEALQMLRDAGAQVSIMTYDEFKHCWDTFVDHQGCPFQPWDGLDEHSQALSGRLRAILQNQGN
With `CC(C)CCOc1ccc(C(=O)C[N+]2(C)CCOCC2)cc1` the inhibition was 83.1% (active).
In the case of `O=[N+]([O-])c1ccc(N2CCN(CC(O)COc3ccccc3)CC2)cc1` (stereo not drawn), the inhibition is reported as 0.14%.
`CCCCCCn1c(SCC(=O)c2ccccc2)nc2c1c(=O)[nH]c(=O)n2C` was tested, and the inhibition was -3.65%.
`O=C(Nc1ccccc1)c1cc2ccccc2[nH]1` was tested, and the inhibition was 2.51%.
`CC(C)COP(=O)(c1ccc(N(C)C)cc1)C(Nc1ccccc1)c1cccnc1` (stereo not drawn) was tested, and the inhibition was -0.443%.
`COc1ccccc1CNC(=O)COC(=O)c1sc(C)nc1C` showed an inhibition of -1.57%.
In the case of `COC(=O)C[n+]1cccc2ccccc21`, the inhibition is reported as 67.3% (active).
In the case of `COc1ccc2[nH]c(=O)c(CNc3ccc(C)c(C)c3)cc2c1`, the inhibition is reported as 0.515%.
`COc1ccc(NC(=O)C(NC(C)=O)C(=O)NCc2ccccc2Cl)cc1` (stereo not drawn) showed an inhibition of -1.84%.
With `CC[n+]1c(C)n(-c2ccccc2)c2ccc(NC(C)=O)cc21` the inhibition was 60% (active).
For `Cc1cc2c(=O)n(CC(=O)NCC(=O)Nc3ccc(C(C)C)cc3)cnc2s1`, the inhibition was -11.2%.
For `Cc1cc(=O)[nH]c(SCc2cccc(F)c2)n1`, the inhibition was -0.614%.
Compound `O=C(c1ccc(S(=O)(=O)NCc2ccco2)cc1)N1CCN(c2ccccc2)CC1` has an inhibition of -1.4%.
`O=C(N/N=C/C=C/c1ccccc1)C1CC1(c1ccccc1)c1ccccc1` (stereo not drawn) gave an inhibition of 1.87%.
For `Nc1ccc(C(=O)NCc2ccccc2)cc1`, the inhibition was 5.23%.
With `COc1ccc(Cc2nnc(NC(=O)c3cc(OC)c(OC)c(OC)c3)s2)cc1OC` the inhibition was 6.64%.
In the case of `CN(CCOc1ccc(Br)cc1)CC(=O)Nc1cccc(S(=O)(=O)NC2=NCCC2)c1`, the inhibition is reported as -4.16%.
`CCCCn1c(N)c(N(CC(C)C)C(=O)C2CSC3(C)CCC(=O)N23)c(=O)[nH]c1=O` (stereo not drawn) gave an inhibition of 7.64%.
`COc1ccccc1-c1noc(CSc2nc(C)cc(=O)[nH]2)n1` was tested, and the inhibition was 53.2% (active).
In the case of `CCN1C(=NCc2ccc(OC)cc2)N[C@@H](CCc2ccccc2)[C@H](C(=O)NCc2ccc(OC)cc2)[C@H]1C`, the inhibition is reported as 49.6% (active).
For `CCN(Cc1ccccc1)C(=O)CN1C(=S)NC(C)(C)CC1C` (stereo not drawn), the inhibition was -4.37%.
`CCn1c(=O)c(=O)[nH]c2c(=O)oc3ccc(S(=O)(=O)Nc4ccc(OC)cc4)cc3c21` was tested, and the inhibition was -3.37%.
`CC1(C)Oc2ccc3ccc(=O)oc3c2/C(=N/O)C1=O` showed an inhibition of -5.21%.
In the case of `COc1ccc(Cl)cc1NC(=O)COC(=O)c1ccc(Br)o1`, the inhibition is reported as -2.56%.
With `Cc1sc(NC(=S)NC(=O)c2cccs2)nc1-c1ccc(CC(C)C)cc1` the inhibition was 2.88%.
With `Cc1ccccc1C1=N/C(=C/c2cccnc2)C(=O)O1` the inhibition was -1.12%.
Work on `CCOc1cccc(OCCCOc2cccc3cccnc23)c1` yielded an inhibition of 0.036%.
`Cc1cc(=O)[nH]c(SCc2cc(Cl)ccc2OC(F)F)n1` gave an inhibition of -4.15%.
With `Cc1ccc(-c2ccc(=O)n(CC(=O)NCCCN3CCCCC3)n2)cc1` the inhibition was -1.5%.
In the case of `Cc1ccc(S(=O)(=O)N2CCCCC2)cc1C(=O)N(C)CC(=O)Nc1cccc(F)c1`, the inhibition is reported as 4.08%.
In the case of `Cc1nnc(N/N=C/c2ccccn2)[nH]c1=O`, the inhibition is reported as 42.1% (active).
In the case of `Cc1cccc(C(=O)NCC(=O)OCC(=O)N(C)CC(=O)Nc2ccccc2Cl)c1`, the inhibition is reported as -1.62%.
`O=C(CN1CCOC1=O)N1CCCC(Nc2ccc(F)c(F)c2)C1` (stereo not drawn) showed an inhibition of -3.28%.
In the case of `Cc1ccc(C(=O)N/N=C\c2cc(Br)c(Br)o2)cn1`, the inhibition is reported as 44.2% (active).
With `CC1CCN(S(=O)(=O)c2ccc(S(=O)(=O)NCc3ccco3)cc2)CC1` the inhibition was -4.88%.
For `COCCN1C(=O)N[C@@H](CCc2ccccc2)[C@H](C(C)=O)[C@H]1C`, the inhibition was 0.644%.
With `O=C(CCC1CCCCC1)Nc1cc(C(F)(F)F)ccc1N1CCOCC1` the inhibition was 1.06%.
`COc1ccccc1N1CCN(C(=O)CCS(=O)(=O)c2ccc3c(c2)NC(=O)C(C)S3)CC1` (stereo not drawn) showed an inhibition of 0.853%.
For `Cc1cccc(N2C(=O)N3[C@H](c4ccc(F)cc4)[C@@H]4C(=O)N(C5CCCCC5)C(=O)[C@@H]4[C@]3(Cc3ccccc3)C2=O)c1`, the inhibition was 0.21%.
In the case of `CCN1C(=NCCc2cccnc2)N[C@@H](c2ccccc2)[C@H](C(=O)OC)[C@H]1C`, the inhibition is reported as 68.2% (active).
Compound `CCN1C(=NCCc2cccnc2)N[C@@H](c2ccccc2)C(C(=O)OC)=C1C` has an inhibition of 67.6%.
`CCN1C(=O)N[C@@H](c2ccccc2)[C@H](C(C)=O)[C@H]1C` showed an inhibition of -2%.
Compound `CC1=C(C(N)=O)C(c2sccc2C)n2nnnc2N1` (stereo not drawn) has an inhibition of 0.148%.
`Cc1cc(Cl)ccc1C(=O)C1CCCN(C(=O)c2nonc2C)C1` (stereo not drawn) was tested, and the inhibition was -5.04%.
With `Cc1cc(/C=N/NC(=O)CC2(C)OCCO2)c(C)n1-c1ccc(Cl)c(Cl)c1` the inhibition was 56.8% (active).
In the case of `Cc1ccccc1-n1c(C)cc(/C=N/NC(=O)c2ccc(CN3CCOCC3)cc2)c1C`, the inhibition is reported as 0.38%.
`Cc1cc(=O)cc(C)n1-c1ccc(Cl)c(Cl)c1` was tested, and the inhibition was 1.75%.
Compound `CCOc1ccc(S(=O)(=O)Nc2ccncc2)c(C)c1C` has an inhibition of -0.833%.
Work on `COc1cc(C(=O)NCC2(c3ccccc3)CCCC2)ccc1OC(C)C` yielded an inhibition of 5.08%.
For `Cc1cccc(OCC(=O)NCCNC(=O)c2cccnc2)c1`, the inhibition was -1.26%.
In the case of `COc1ccc2[nH]c(=O)c(-c3noc(-c4ccc(F)cc4)n3)cc2c1`, the inhibition is reported as 70.7% (active).
In the case of `COc1ccc(CCNC(=O)COC(=O)/C=C/c2cccs2)cc1OC`, the inhibition is reported as 48.9% (active).
`CC1(C)CC(N2CCN(C(c3ccccc3)c3ccccc3)CC2)=CC(=[N+]2CCCCC2)C1` was tested, and the inhibition was 57.4% (active).
Work on `CCCCN(C(=O)c1ccc2ccccc2c1)c1c(N)n(CCCC)c(=O)[nH]c1=O` yielded an inhibition of -4.05%.
`CN1C(C(=O)NCC2CC2)CC2Cn3c(nc4ccccc43)C21` (stereo not drawn) gave an inhibition of -2.77%.
`CCOC(=O)c1ccccc1NC(=O)CSc1nc2ccccc2c(=O)[nH]1` gave an inhibition of 1.48%.
For `CC(CNC(=O)c1ccc(Br)o1)NC(=O)c1ccc(Br)o1` (stereo not drawn), the inhibition was 2.21%.
Compound `CCOC(=O)c1ccc(NC(=O)CNC(=O)c2ccco2)cc1` has an inhibition of -2.59%.
For `Cc1ccc(C(=O)N/N=C/c2cccc3ccccc23)cn1`, the inhibition was -4.44%.
`CC(=O)c1ccc(NC(=S)N(Cc2ccccc2)C(C)C2CC2)cc1` (stereo not drawn) gave an inhibition of 0.493%.
`COc1ccc(-c2noc(CCC(=O)N3CCN(c4cccc(C)c4)CC3)n2)cc1` was tested, and the inhibition was 3.55%.
Work on `CC(/C=C/c1ccco1)=N/NC(=O)C1COc2ccccc2O1` (stereo not drawn) yielded an inhibition of -6.53%.
`O=C(NCCCNCc1ccccc1)c1ccc(/C=N/O)nc1` was tested, and the inhibition was 0.078%.
`O=C(CSc1nc2ccccc2c(=O)[nH]1)Nc1nc(-c2ccc(Br)cc2)cs1` was tested, and the inhibition was 44.5% (active).
`CCN(CC)c1ccc([N+](=O)[O-])cc1C(=O)O` gave an inhibition of 3.17%.
For `NC(=O)c1ncc(C(F)(F)F)cc1Oc1ccc(F)cc1`, the inhibition was 2.03%.
Work on `CCc1nnc(NC(=O)CCC(=O)N2CCN(c3cc(C)ccc3C)CC2)s1` yielded an inhibition of -1.97%.
For `COc1cc(/C=N/NC(=S)Nc2cccnc2)cc(OC)c1O`, the inhibition was -4.38%.
In the case of `COc1cc(NC(=S)N2CCCC(C)C2)c(OC)cc1Cl` (stereo not drawn), the inhibition is reported as -2.12%.
In the case of `Cc1snc(SCc2c(F)cccc2Cl)c1C#N`, the inhibition is reported as 44.2% (active).
`CCOc1ccc(C)cc1S(=O)(=O)NC1CCCCCC1` showed an inhibition of 0.216%.
With `CC(=O)Nc1ccc(NC(=O)CSc2nnc(C3CC3)n2-c2ccccc2)cc1` the inhibition was 10.5%.
Work on `COc1ccc(CC(=O)N2N=C(C)CC2(O)C(F)(F)F)cc1` (stereo not drawn) yielded an inhibition of -1.7%.
Compound `CCN(C(=O)COc1ccc(C(=O)c2ccccc2)cc1)c1ccccc1` has an inhibition of -0.203%.
For `COc1ccc(Br)cc1CN(C)C(=O)C1CC(=O)N(C2CCCC2)C1` (stereo not drawn), the inhibition was 43.5% (active).
`CCS(=O)(=O)c1ccc(-c2cccc(NC(=O)c3ccc(Br)o3)c2)nn1` was tested, and the inhibition was 95.4% (active).
With `O=C(NC1CC1)C1CCCN(C(=O)NC2CCCCC2)C1` (stereo not drawn) the inhibition was -2.29%.
`CCc1ccc(OCC(O)CN2CCN(CCO)CC2)cc1` (stereo not drawn) showed an inhibition of -7.28%.
With `NS(=O)(=O)c1ccc(CNC(=O)c2cccc(Oc3ccccc3)c2)cc1` the inhibition was -0.736%.
For `Cc1cc(C)n2nc(C(=O)Oc3ccc4c(c3)OCO4)nc2n1`, the inhibition was 0.02%.
For `COc1ccc(Cc2nnc(N/N=C/c3ccccc3O)[nH]c2=O)cc1OC`, the inhibition was -1.76%.
Work on `O=C(NC(CC(=O)N1CCN(c2ccccc2)CC1)c1ccccc1)c1ccccc1Cl` (stereo not drawn) yielded an inhibition of -2.76%.
`COc1cc(C)c(Cl)cc1S(=O)(=O)n1ccnc1` showed an inhibition of -3.09%.
`COc1cccc(NC(=O)CN(C)C(=O)/C=C/c2cn(-c3ccccc3)nc2-c2cccs2)c1` gave an inhibition of -4.72%.
`Cc1cc2c(cc1C)[n+](C)cn2CC(O)COCC1CC=CCC1` (stereo not drawn) was tested, and the inhibition was 46.1% (active).
`CSc1ccccc1NC(=O)c1cnc2sc(C)cn2c1=O` gave an inhibition of 0.854%.
In the case of `Cc1cccc(N2CCN(C(=O)COCc3cc(-c4ccc5c(c4)OCO5)on3)CC2)c1C`, the inhibition is reported as -0.313%.
`Cc1ccc(C2=C/C(=C\c3cccnc3)C(=O)O2)cc1` was tested, and the inhibition was 42.5% (active).
`COc1cc(/C=N/NC(=O)Nc2ccccc2)ccc1OCCOc1ccccc1C` showed an inhibition of -4.86%.
`COc1cccc(NC(=O)CN(C)C(=O)/C=C/c2cc(OC)ccc2OC)c1` gave an inhibition of -6.53%.
`COc1ccccc1N(C)S(=O)(=O)c1ccc(Cl)c(C(=O)N2CCC(C(N)=O)CC2)c1` was tested, and the inhibition was 1.46%.
For `Fc1cc(Br)ccc1NC(=S)Nc1cccnc1`, the inhibition was -0.709%.
`COc1ccc(-c2cc(C(=O)N/N=C/c3cccnc3)c3ccccc3n2)c(OC)c1` gave an inhibition of 1.62%.
